An excerpt weighted towards active compounds, which were near 12% of everything screened.
L3MBTL1 block – qHTS Assay for the Inhibitors of L3MBTL1 | AlphaScreen L3MBTL1–H3K9me1 peptide binding | Potency, µM (titrated, usually from 57.1 µM), inactives show top-dose activity, negative = inhibition, usual class: inhibitors | 230,000 tested, 0.66% active | AID 485360, 2010; further: on the % scale 0 is the no-effect control and ±100 the full control effect; nearly all actives have a fitted effect of over 60% in size
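First, the protein-peptide complex forms for 30 min at room temperature (L3MBTL1 50 nM, biotinylated H3K9me1 peptide 75 nM). Next, compounds are pin-transferred and incubated 30 min. Finally, AlphaScreen beads are added and read after 30 min.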
G9a block – qHTS Assay for Inhibitors of Histone Lysine Methyltransferase G9a | Histone-lysine N-methyltransferase EHMT2 (Homo sapiens), Q96KQ7 | G9a H3K9 monomethylation, AlphaScreen, 2 h | Potency, µM (highest dose often 102 µM), inactives show top-dose activity, negative = inhibition, actives largely listed as inhibitors | 350,000 tested, 8.8% active; further: on the % scale 0 is the no-effect control and ±100 the full control effect; nearly all actives have a fitted effect of over 75% in size
Target sequence (Q96KQ7 913-1193 limits assumed): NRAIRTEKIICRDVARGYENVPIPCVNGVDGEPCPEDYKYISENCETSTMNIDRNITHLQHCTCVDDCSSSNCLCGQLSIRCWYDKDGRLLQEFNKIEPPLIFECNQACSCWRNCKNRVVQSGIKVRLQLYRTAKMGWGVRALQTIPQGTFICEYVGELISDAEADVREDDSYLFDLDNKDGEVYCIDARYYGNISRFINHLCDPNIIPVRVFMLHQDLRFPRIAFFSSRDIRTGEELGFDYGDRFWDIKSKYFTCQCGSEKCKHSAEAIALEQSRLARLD
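Compounds were preincubated with 20 nM G9a for 15 min, after which biotinylated H3K9 peptide (500 nM) and SAM (20 uM) started a 2 h room-temperature reaction. Monomethylated product was quantified by antibody-based AlphaScreen chemiluminescence.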
Sfp inh – qHTS Assay for Inhibitors of Bacillus subtilis Sfp phosphopantetheinyl transferase (PPTase) | 4'-phosphopantetheinyl transferase ffp (Bacillus subtilis), Q9F4F7 | Biochemical Sfp PPTase activity, qHTS | Potency, µM, without a hit: largest response in the series, negative = inhibition, usual class: inhibitors | 310,000 tested, 3.5% active;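 further: the enzyme is Sfp with the accession as filed and its product quenches rhodamine fluorescence; 0% = enzyme reaction without inhibitor and -100% = no enzyme wells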
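With Hepes-Na pH 7.6 buffer containing 10 mM MgCl2, Sfp (15 nM) modified BHQ-2-YbbR (12.5 uM) using rhodamine-CoA (5 uM). Two reads 30 minutes apart at 525/598 nm yielded each well's rate.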
JMJD2A Tudor – qHTS Assay for Inhibitors of JMJD2A-Tudor Domain; AlphaScreen JMJD2A-Tudor / H3K4me3 peptide binding; AID 504339, 2011; Potency, µM (doses to about 114 µM), inactives show at the top dose activity change, negative = inhibition, actives largely listed as inhibitors; 390,000 tested, 4.4% active; Lysine-specific demethylase 4A (Homo sapiens), O75164; further: on the % scale 0 is the no-effect control and ±100 the full control effect; nearly all actives have a fitted effect of over 50% in size
HP1b chromo inh – HTS for Inhibitors of HP1-beta Chromodomain Interactions with Methylated Histone Tails | AlphaScreen HP1-beta / biotin-H3K9me3 peptide binding | Potency, µM (titrated, usually from 114 µM), for the others: at the highest dose activity change, negative = inhibition, actives largely listed as inhibitors | Chromobox protein homolog 1 (Homo sapiens), P83916 | 390,000 tested, 0.56% active; further: nearly all actives have a fitted effect of over 70% in size
Target sequence (P83916 whole entry, looked up): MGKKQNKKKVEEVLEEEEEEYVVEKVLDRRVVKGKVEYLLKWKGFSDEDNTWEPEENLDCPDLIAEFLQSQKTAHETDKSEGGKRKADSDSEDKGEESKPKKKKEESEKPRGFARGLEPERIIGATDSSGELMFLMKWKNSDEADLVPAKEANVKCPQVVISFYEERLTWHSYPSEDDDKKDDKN
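Compound inhibition of the preformed complex between 50 nM HP1-beta and 50 nM biotinylated H3K9me3 peptide was read by AlphaScreen. Buffer was PBS pH 7.4 with 0.01% Tween-20. Incubations ran 30 min at room temperature, with 10 ug/mL donor/acceptor beads.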
BAZ2B inh – qHTS Assay for Inhibitors of BAZ2B. Potency, µM (doses to about 114 µM), without a hit: at the highest dose activity change, negative = inhibition, hits mostly inhibitors. 360,000 tested, 4.4% active. AlphaScreen BAZ2B-H3K14Ac peptide displacement. Bromodomain adjacent to zinc finger domain protein 2B (Homo sapiens), Q9UIF8; further: on the % scale 0 is the no-effect control and ±100 the full control effect; nearly all actives have a fitted effect of over 60% in size
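Inhibition is scored as reduced AlphaScreen emission. The BAZ2B/b-H3(5-23)K14Ac complex (50 nM each) in PBS pH 7.4, 0.01% Tween-20 meets compound (up to 110 uM) for 30 min at RT before bead addition.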
The depositor's hits bear a star; ? = inconclusive; nt = no result given; ! = repeats disagree; [ ] = dose if it differs, or a comment. The call rests on the fitted dose curve; in most records, active means well fitted curve in the direction sought with a large enough effect; inconclusive means small, poorly fitted or top-dose-only effect, or another doubt; inactive means no such curve, though single readings can be large; an effect the other way counts as inactive or inconclusive. Potency means the concentration at half of the fitted maximal effect.

SMILES	L3MBTL1 block	G9a block	Sfp inh	JMJD2A Tudor	HP1b chromo inh	BAZ2B inh
CCn1c(SCCC(=O)O)nnc1-c1cccnc1	2%	45µM*	15%	-17%	21%	-6%
Cc1cccc(C(=O)N/C(=C\c2ccco2)C(=O)N2CCCC2)c1	nt	40µM*	?	-21%	-15%	-8%[57.1 µM]
Clc1nc(Cl)nc(-c2cn(-c3ccccc3)c3ccccc23)n1	2%	13µM*	56µM*	79µM*	18%	?
CSc1nsc(SC)c1C(=O)O	?	45µM*	21%	-2%	16%	-4%
N#CC(C#N)=C1c2cc(S(N)(=O)=O)ccc2-c2ccc(S(N)(=O)=O)cc21	2%	18µM*	40µM*	-8%	36%	-37%
CN(C)C(=S)Nc1ccc([N+](=O)[O-])cc1	7%	-16%	?	4%[57.1 µM]	49%	-21%
C=CCNCCOc1ccccc1-c1ccccc1	10%	-1%[59 µM]	6%	-6%	46%	6%
O=C(CN1CCCCCC1)N/N=C/c1cccs1	nt	2%	-8%	3.2µM*	-28%	79µM*
COc1ccccc1OCC(=O)NNc1c2ccccc2nc2ccccc12	-9%	35µM*	5%	?	-10%	?
Cc1ccc(N2C(=O)C3C4C=CC(CNC(=S)N5CCN(c6cccc(C)c6)C(C)C5)(O4)C3C2=O)cc1 (stereo not given)	nt	2µM*	20µM*	18µM*	25µM*	-2%
Cc1ccc(C2c3c(oc4ccccc4c3=O)C(=O)N2CCCN2CCOCC2)o1 (stereo not given)	nt	?	-10%	14µM*	23%	-4%
NCCCCCCNS(=O)(=O)c1cccc2ccccc12	nt	nt	22%	nt	nt	nt
O=[N+]([O-])c1cccc(-c2nnc(-c3ccccc3)o2)c1	-9%	-3%	12%	-15%	22%	-33%
Cc1cccc(NC(c2ccc(O)cc2)c2ccc3ccc(C)nc3c2O)n1 (stereo not given)	nt	4.5µM*	?	45µM*	?	?
O=C(c1cccc(S(=O)(=O)N2CCOCC2)c1)N1CCN(Cc2ccc3c(c2)OCO3)CC1	-6%	40µM*	7%	-11%	15%	-26%
COc1ccc2[nH]cc(CCNc3ncncc3-c3ccccc3C(F)(F)F)c2c1	nt	9%[0.501 µM]	-7%	nt	nt	nt
COc1cc(NC(=O)CCNS(=O)(=O)c2ccc3c(c2)CCN3C(=O)C2CC2)cc(OC)c1	nt	10%[59 µM]	nt	1%	27%[57 µM]	0%
O=S(=O)(c1ccc(-c2csc(=Nc3ccc(F)cc3)n2CCCCCCO)cc1)N1CCCC1	nt	13µM*	nt	40µM*	?	?
CCOc1ccc(N=Cc2ccc3ccccc3c2)cc1	2%	17%	11%	-9%	4%	3%

Bioassay records as filed in PubChem BioAssay.
